# Source: PubChem BioAssay (several laboratories)
# SENP7 inh = inhibitors of human SENP7 protease; 330,000 compounds, 1.5% hits; inhibition, % at 5 µM; recombinant SENP7, Z-RLRGG-aminoluciferin luminescence, 40 min;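 active = inhibition above about 50% at the single test dose, limit read from the data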;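 note: plate controls were DMSO with enzyme for no effect and no enzyme buffer wells for full effect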
# Target sequence (Q9BQF6 706-1050 limits assumed): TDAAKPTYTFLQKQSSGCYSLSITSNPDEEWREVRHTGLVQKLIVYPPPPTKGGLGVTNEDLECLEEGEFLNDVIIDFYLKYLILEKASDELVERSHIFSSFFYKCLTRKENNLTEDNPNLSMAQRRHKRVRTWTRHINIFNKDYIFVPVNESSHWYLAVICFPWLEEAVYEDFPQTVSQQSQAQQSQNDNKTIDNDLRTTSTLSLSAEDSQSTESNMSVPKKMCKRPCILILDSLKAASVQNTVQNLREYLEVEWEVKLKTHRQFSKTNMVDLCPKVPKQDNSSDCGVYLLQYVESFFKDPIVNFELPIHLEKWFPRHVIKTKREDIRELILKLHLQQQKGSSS
# SENP8 block-1 = blocks human SENP8 cleavage of Nedd8 substrate. Q96LD8. recombinant SENP8, Nedd8 substrate fluorescence. inhibition, % at 20 µM. 360,000 compounds, 0.64% hits; in the data active = inhibition mostly above about 40%, no sharp cut-off; inactive = mostly below about 27%
# Target sequence (Q96LD8 whole entry, looked up): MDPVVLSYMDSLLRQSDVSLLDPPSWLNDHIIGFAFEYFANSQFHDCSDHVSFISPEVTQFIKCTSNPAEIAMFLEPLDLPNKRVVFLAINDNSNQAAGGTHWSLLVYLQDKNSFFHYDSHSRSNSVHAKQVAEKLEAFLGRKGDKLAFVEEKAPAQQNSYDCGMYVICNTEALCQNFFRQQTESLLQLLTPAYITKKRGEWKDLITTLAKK
# SENP8 block-2 = blocks the human protease SENP8; inhibition, % at 10 µM; purified SENP8, Z-RLRGG-aminoluciferin cleavage, luminescence; 330,000 compounds, 1.2% hits; Q96LD8; in the data active = inhibition above about 50%
# SENP6 inh = blocks the human protease SENP6; Recombinant SENP6 catalytic domain, aminoluciferin luminescence; inhibition, % at 10 µM; 330,000 compounds, 1.8% hits; Q9GZR1;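 active = inhibition above about 50% at the single tested dose, limit read from the data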;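 note: plate controls were DMSO wells with enzyme for no effect and DMSO wells lacking enzyme for full effect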
# Platelet DG rel = modulates dense granule release in human platelets; inhibition, %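 (compounds screened at 7.5 µM in platelet-rich plasma)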; 300,000 compounds, 0.22% hits; human platelet-rich plasma, SFLLRN dense granule ATP release, luminescence;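 active = mean replicate score, as percent of positive control, at or above 50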
# SENP8 confirm = confirmation of human SENP8 protease inhibitors. Recombinant SENP8, Z-RLRGG-aminoluciferin luminescence, 60 min. inhibition, % at 12.5 µM. 6,200 compounds, 40% hits. shares compounds with SENP7 inh;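 active = mean inhibition across replicates above about 50%, limit read from the data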
# SENP6 conf = human SENP6 inhibition, confirmed. shares compounds with SENP7 inh. inhibition, % at 12.5 µM. AID 488915. 6,200 compounds, 58% hits. recombinant SENP6, Z-RLRGG-aminoluciferin luminescence
# SENP7 conf = human SENP7 inhibition, confirmed | shares compounds with SENP7 inh | recombinant SENP7, Z-RLRGG-aminoluciferin luminescence, 40 min | inhibition, % at 12.5 µM | 6,200 compounds, 69% hits
# Casp3 select = selectivity test for SENP inhibitors: human caspase-3 inhibition; purified caspase-3, Z-DEVD-aminoluciferin luminescence, 60 min; inhibition, % at 12.5 µM; shares compounds with SENP7 inh; 6,200 compounds, 60% hits; AID 488918;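 active = mean inhibition above about 50%, limit read from the data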;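 note: plate controls were enzyme with DMSO for no effect and wells without caspase-3 for full effect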
# SENP luc ctr = counter-screen for SENP inhibitors: luminescence interference; inhibition, % at 12.5 µM; shares compounds with SENP7 inh; Pre-incubated SENP8/Z-RLRGG-aminoluciferin, luciferase luminescence interference; 6,200 compounds, 39% hits;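 active = mean inhibition above about 50% when retested at one dose, limit read from the data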;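 note: plate controls were DMSO wells with completed reaction for no effect and substrate without enzyme for full effect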
# Starred values were filed as active, the others as inactive; i = inactive; nt = not tested or not shown; ! = not confirmed by another sample. The list is not random: actives were taken first. Their share in the collection is about 2.4%.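 Rule for the calls, unless noted: active = mean inhibition above about 50% in the one-dose retest (limit read from the data); inactive = the rest.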
SMILES,SENP7 inh,SENP8 block-1,SENP8 block-2,SENP6 inh,Platelet DG rel,SENP8 confirm,SENP6 conf,SENP7 conf,Casp3 select,SENP luc ctr
COc1cccc(-c2nc3ccc(O)cc3c(=O)o2)c1,87*,-36,74*,89*,52*,-6,81*,96*,80*,87*
O=C(COC(=O)c1ccco1)NCc1ccc2c(c1)OCO2,5,10,-3,58*,4,-4,-6,-8,2,-3
O=C(c1ccc2c3n(nc2c1)-c1ccccc1CO3)N1CCOCC1,95*,-107,87*,93*,51*,93*,93*,101*,98*,92*
O=[N+]([O-])c1ccc(N/N=C/c2ccccc2O)cc1,50,-84,58*,70*,-5,-2,41,83*,26,19
COc1ccc2oc(=N)c(C(=O)Nc3cccc(C)c3C)cc2c1,42,-14,-8,21,11,nt,nt,nt,nt,nt
CCOc1ccc(C(=O)N[C@H](C(=O)NNC(=O)c2cccs2)C(C)C)cc1,3,3,-6,8,nt,nt,nt,nt,nt,nt
O=C(C1CCCN(Cc2ccc(Br)cc2)C1)N1CCCCC1 (configuration not stated),3,10,-5,-9,0,nt,nt,nt,nt,nt
O=C(O)c1cc(NC(=O)c2ccc([N+](=O)[O-])cc2)cc(NC(=O)c2ccc([N+](=O)[O-])cc2)c1,-1,20,-13,12,-3,nt,nt,nt,nt,nt
CN=C1S/C(=C\c2ccc(N3CCOCC3)c(F)c2)C(=O)N1C,12,-274,-7,-17,4,nt,nt,nt,nt,nt
COc1ccc2oc(C(=O)Nc3ccccn3)c(C)c2c1,92*,-145,77*,87*,13,85*,85*,98*,88*,88*
COC(=O)Nc1ccc(OCc2ccccc2)cc1,2,8,48,73*,6,53*,51*,82*,63*,18
O=C(OCc1ccc(Cl)c(Cl)c1)c1cccnc1Cl,3,12,7,37,-2,nt,nt,nt,nt,nt
Cc1ccc(-n2c(-c3ccncc3)nnc2-c2ccco2)cc1,5,-80,0,3,9,nt,nt,nt,nt,nt
Fc1ccc(CSc2nc3ccccc3[nH]2)cc1,7,7,71*,83*,7,83*,79*,94*,74*,79*
N#CC[C@H](c1ccccc1)N1CCN(Cc2ccccc2)CCC1=O,2,8,-3,-1,-16,nt,nt,nt,nt,nt
COCC(C)n1c(C)cc(C(=O)COC(=O)c2n[nH]c3ccccc23)c1C (configuration not stated),30,16,21,55*,-6,48,42,67*,47,48
CCCNC(=O)c1noc2c1CCc1cc(OC)ccc1-2,14,0,-6,12,-1,nt,nt,nt,nt,nt
O=C(c1ccc(-c2nc3ccccc3s2)s1)N1CCOCC1,96*,nt,94*,97*,46,91*,97*,101*,96*,69*
COc1ccc2cc(-c3ccccc3)c(=O)oc2c1,88*,-365,75*,92*,12,15,90*,99*,86*,40
COc1cc2c(C#N)c(N3CCCC3)nc(N)c2c(N)n1,73*!,i,88*,95*,-2,44,62*,37,7,-2
CC(=O)c1sc(NC(=O)c2cccc(C)c2)nc1C,63*,-13,47,67*,11,43,61*,88*,78*,24
COc1ccc(NC(=O)CCS(=O)(=O)c2cccc3nonc23)cc1Cl,7,5,4,7,0,nt,nt,nt,nt,nt
CC(=O)Nc1ccc(S(=O)(=O)NCc2nc(-c3cccc(C)c3)no2)cc1,-14,-116,-10,-9,25,nt,nt,nt,nt,nt
O=C(/C=C/c1c(F)cccc1Cl)Nc1ccncc1,62*,7,33,65*,-11,-5,1,44,17,27
COc1ccccc1CC1(C)C(=O)Nc2ccc(S(=O)(=O)NC3CCCCC3)cc21 (configuration not stated),nt,12,nt,nt,nt,nt,nt,nt,nt,nt
SMILES,SENP7 inh,SENP8 block-1,SENP8 block-2,SENP6 inh,Platelet DG rel,SENP8 confirm,SENP6 conf,SENP7 conf,Casp3 select,SENP luc ctr
O=C(Oc1ccc(OC(=O)N2CCOCC2)cc1)c1ccccc1,56*,22,26,38,-3,-20,19,72*,47,-2
Cc1ccnc2ccc(-c3nc4ccccc4o3)cc12,83*,i,71*,88*,nt,25,20,58*,40,9
Fc1ccccc1NC(=S)Nc1cccc2cnccc12,78*,-250,87*,92*,7,15,41,26,7,16
CN(C)C(=O)c1ccc(N=Nc2c(O)c3ccccc3[nH]c2=O)cc1,nt,16,nt,nt,nt,nt,nt,nt,nt,nt
NC(=O)c1ccccc1NC(=O)c1ccc2ccccc2c1,90*,0,79*,96*,7,51*,82*,98*,81*,59*
Brc1ccccc1-n1nnc(-c2nccs2)n1,56*,16,55*,61*,-4,46,45,79*,66*,65*
Cc1ccc(-c2noc(-c3ccccc3F)n2)cc1,97*,7,76*,96*,11,73*,95*,101*,85*,68*
Clc1cccc(C2CCN(Cc3nc(CC4CC4)no3)C2)c1 (configuration not stated),-3,6,-13,-41,-2,nt,nt,nt,nt,nt
O=C(CC(c1cccs1)S(=O)(=O)c1ccccc1)c1ccc(F)cc1 (configuration not stated),30,2,23,52*,18,3,-2,9,5,8
CCCCCC(=O)N1C[C@H](O)[C@@H](n2cc(COC(=O)c3ccccc3)nn2)C[C@@H]1c1ccc(OC)cc1,nt,-14,nt,nt,nt,nt,nt,nt,nt,nt
Cc1c(O)ccc(/C=N/Nc2ncccc2[N+](=O)[O-])c1O,100*,27,96*,97*,63*,67*,77*,102*,75*,25
C/C(=N\NC(=O)c1cccc(N/N=C(\C)c2ccco2)c1)c1ccco1,nt,-1,nt,nt,4,nt,nt,nt,nt,nt
O=C(NC(=S)Nc1cccnc1Cl)c1ccc(Cl)cc1,46,-5,46,67*,2,25,23,46,48,53*
COC(=O)CCCC1=CC2=CC(=O)C(C)(OC(=O)c3cccs3)C(=O)C2=CN1Cc1ccccc1 (configuration not stated),5,13,16,25,8,nt,nt,nt,nt,nt
O=C(/C=C/c1cnc2ccccc2n1)NC12CC3CC(CC(C3)C1)C2,-4,8,-5,-13,-9,nt,nt,nt,nt,nt
N/C(=N\N=Cc1ccc2c(c1)OCO2)NN=Cc1ccc2c(c1)OCO2,nt,-154,nt,nt,nt,nt,nt,nt,nt,nt
